This note sets out measurements from the supplement of paper PMC10037445.

± gives the standard deviation of the averaged measurements. Over roughly 2,900 compounds, “NF-kB SEAP reporter activity, fold change vs agonist alone” has its median near 0.99; the highest 2% begin near 2.6. The list comes from a sample in which the highest values are over-represented; it also holds similar structures and randomly drawn compounds.

Experiment [1] has as its system RAW-Dual. Put plainly: NF-kB SEAP reporter activity, fold change vs agonist alone; higher = enhanced NF-kB activity. The method in brief:
(§1)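 RAW-Dual macrophages were seeded in DMEM at 50,000 cells/well in 384-well plates, given 50 nL of library stock by pin tool, and given a PRR agonist 1 h later. Plates were held at 37 °C, 5% CO2 for 20 hours, after which supernatant was read for IRF by QuantiLuc luminescence and for NF-κB by QuantiBlue absorbance at 620 nm. Reporter activity is expressed as fold change over wells that received agonist alone. A well was called cytotoxic when IncuCyte confluency fell below 70% of agonist controls in both mask sets.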

In experiment [2] the test system is RAW-Dual. Put plainly: NF-kB SEAP reporter activity, fold change vs agonist alone; cytotoxicity flag (confluency mask): not cytotoxic; higher = enhanced NF-kB activity. A digest of the protocol:
as §1

Experiment [3] deals with RAW-Dual. Kind of experiment: NF-kB SEAP reporter activity, fold change vs agonist alone; cytotoxicity flag (confluency mask): cytotoxic (confluency <70% of control); higher = enhanced NF-kB activity. The method in brief:
as §1

Setting [4] is: library stock concentration (final ~1000-fold dilution): 10 mM, cytotoxicity flag (confluency mask): not cytotoxic, agonist: Imiquimod (TLR7) […].
Where [5] appears, read: library stock concentration (final ~1000-fold dilution): 10 mM, cytotoxicity flag (confluency mask): not cytotoxic, agonist: MPLA (TLR4) […].
[6] abbreviates: agonist: ODN 1826 (TLR9) 0.5 ug/mL.
Setting [7] is: agonist: Pam2CSK4 (TLR2/6) 0.1 ug/mL.
[8] abbreviates: agonist: Pam3CSK4 (TLR2/1) 0.1 ug/mL.

As to `CC1COCCN1c1cc(-c2ccnn2C)c2ccnc(-c3ccn[nH]3)c2n1.Cl` (configuration not stated), the “NF-kB SEAP reporter activity” value in the experiment with RAW-Dual [1] (setting [4]) was 1.48; in the experiment on RAW-Dual [1] (setting [5]), 2.05.
In the case of `CC1COCCN1c1cc(-c2ccnn2C)c2ccnc(-c3ccn[nH]3)c2n1.Cl` (configuration not stated) (library stock concentration (final ~1000-fold dilution): 10 mM), the “NF-kB SEAP reporter activity” value in the experiment on RAW-Dual [2] (agonist: LPS (TLR4) 0.1 ug/mL) stood at 1.89; in the experiment with RAW-Dual [2] (setting [6]), 0.957; in the experiment with RAW-Dual [2] (setting [7]), 1.09; in the experiment on RAW-Dual [2] (setting [8]) it was 1.19.
Regarding `CC(C)NCC(O)COc1cccc2ccccc12.Cl` (configuration not stated) (library stock concentration (final ~1000-fold dilution): 10 mM), the “NF-kB SEAP reporter activity” value with RAW-Dual [2] (agonist: LPS (TLR4) 0.1 ug/mL) is 0.913; in the experiment with RAW-Dual [2] (setting [6]), 0.94; with RAW-Dual [2] (setting [7]), 0.822; in the experiment with RAW-Dual [2] (setting [8]), 1.08.
In the case of `CC(C)NCC(O)COc1cccc2ccccc12.Cl` (configuration not stated), the entries for the “NF-kB SEAP reporter activity” value in the experiment on RAW-Dual [1] (setting [4]) and with RAW-Dual [1] (setting [5]) were 1.07 and 1.04, respectively.
Regarding `CNCCN(C)Cc1c[nH]nc1-c1ccc(OC2CC(OCCC3CCOCC3)C2)cc1.Cl.Cl` (configuration not stated), the figures for the “NF-kB SEAP reporter activity” value in the experiment with RAW-Dual [1] (setting [4]) and in the experiment with RAW-Dual [1] (setting [5]) were 0.935 and 1.07, respectively.
`CNCCN(C)Cc1c[nH]nc1-c1ccc(OC2CC(OCCC3CCOCC3)C2)cc1.Cl.Cl` (configuration not stated) (library stock concentration (final ~1000-fold dilution): 10 mM): the “NF-kB SEAP reporter activity” value in the experiment with RAW-Dual [2] (agonist: LPS (TLR4) 0.1 ug/mL) worked out at 0.836; in the experiment on RAW-Dual [2] (setting [6]), 0.674; in the experiment with RAW-Dual [2] (setting [7]) it was 0.874; with RAW-Dual [2] (setting [8]), 0.586.
Consider `COc1ccc(CCc2nc3cc(-c4c(C)noc4C)ccc3n2CC(C)N2CCOCC2)cc1Cl` (configuration not stated) (library stock concentration (final ~1000-fold dilution): 10 mM), for which the “NF-kB SEAP reporter activity” value in the experiment on RAW-Dual [2] (agonist: LPS (TLR4) 0.1 ug/mL) amounted to 4.47; in the experiment on RAW-Dual [2] (setting [6]), 2.49; in the experiment with RAW-Dual [2] (setting [7]) it was 1.06; in the experiment with RAW-Dual [2] (setting [8]) it was 2.27.
For `COc1ccc(CCc2nc3cc(-c4c(C)noc4C)ccc3n2CC(C)N2CCOCC2)cc1Cl` (configuration not stated), the “NF-kB SEAP reporter activity” value with RAW-Dual [1] (setting [4]) was 1.51; in the experiment on RAW-Dual [1] (setting [5]) it was 2.65.
For `CCCOc1ccc(CCc2nc3cc(-c4c(C)noc4C)ccc3n2CCN2CCOCC2)cc1.Cl`, in that order: 1.53 and 1.98.
Turning to `CCCOc1ccc(CCc2nc3cc(-c4c(C)noc4C)ccc3n2CCN2CCOCC2)cc1.Cl` (library stock concentration (final ~1000-fold dilution): 10 mM), the “NF-kB SEAP reporter activity” value was determined as 2.48 with RAW-Dual [2] (agonist: LPS (TLR4) 0.1 ug/mL), 1.9 in the experiment with RAW-Dual [2] (setting [6]), 0.609 in the experiment with RAW-Dual [2] (setting [7]) and 1.04 in the experiment with RAW-Dual [2] (setting [8]).
On to `Cc1nc2cc(F)c(F)cc2n1-c1cncc(Nc2ccc(C(F)(F)F)cc2)n1` (library stock concentration (final ~1000-fold dilution): 10 mM), for which the “NF-kB SEAP reporter activity” value in the experiment with RAW-Dual [2] (agonist: LPS (TLR4) 0.1 ug/mL) stood at 1.36; with RAW-Dual [2] (setting [6]) it was 1.31; with RAW-Dual [2] (setting [7]), 0.571; in the experiment on RAW-Dual [2] (setting [8]), 0.582.
Consider `Cc1nc2cc(F)c(F)cc2n1-c1cncc(Nc2ccc(C(F)(F)F)cc2)n1`, for which the “NF-kB SEAP reporter activity” value in the experiment on RAW-Dual [1] (setting [4]) turned out to be 1.56; with RAW-Dual [1] (setting [5]) it was 1.33.
The like results for `CC1=CC2(O)OC3(CC2=C(C)C)C(C)CCC13` (configuration not stated) were, in that order, 0.957 ± 0.03 and 1.03 ± 0.025.
Turning to `CC1=CC2(O)OC3(CC2=C(C)C)C(C)CCC13` (configuration not stated) (library stock concentration (final ~1000-fold dilution): 10 mM), the “NF-kB SEAP reporter activity” value is 1.04 ± 0.043 with RAW-Dual [2] (agonist: LPS (TLR4) 0.1 ug/mL), 0.938 ± 0.07 in the experiment on RAW-Dual [2] (setting [6]), 0.963 ± 0.062 with RAW-Dual [2] (setting [7]) and 1.06 ± 0.049 with RAW-Dual [2] (setting [8]).
Consider `CCc1cc2c(cc1N1CCC(N3CCOCC3)CC1)C(C)(C)c1[nH]c3cc(C#N)ccc3c1C2=O.Cl` (library stock concentration (final ~1000-fold dilution): 2 mM), for which the “NF-kB SEAP reporter activity” value in the experiment on RAW-Dual [2] (agonist: LPS (TLR4) 0.1 ug/mL) was found to be 1.71; with RAW-Dual [2] (setting [6]) it was 1.17; in the experiment on RAW-Dual [2] (setting [7]) it was 1.15; in the experiment on RAW-Dual [2] (setting [8]), 1.15.
Turning to `CCc1cc2c(cc1N1CCC(N3CCOCC3)CC1)C(C)(C)c1[nH]c3cc(C#N)ccc3c1C2=O.Cl`, the “NF-kB SEAP reporter activity” value in the experiment with RAW-Dual [1] (library stock concentration (final ~1000-fold dilution): 2 mM, cytotoxicity flag (confluency mask): not cytotoxic, agonist: MPLA (TLR4) […]) worked out at 1.31.
Take `O=C(O)c1ccc(/C=C2/SC(=S)N(Cc3cccc(C(F)(F)F)c3)C2=O)cc1`: the “NF-kB SEAP reporter activity” value in the experiment with RAW-Dual [1] (setting [4]) was determined as 0.954; with RAW-Dual [1] (setting [5]), 0.727.
As to `O=C(O)c1ccc(/C=C2/SC(=S)N(Cc3cccc(C(F)(F)F)c3)C2=O)cc1` (library stock concentration (final ~1000-fold dilution): 10 mM), the “NF-kB SEAP reporter activity” value came out at 0.619 in the experiment on RAW-Dual [2] (agonist: LPS (TLR4) 0.1 ug/mL), 0.737 in the experiment with RAW-Dual [2] (setting [6]), 0.832 in the experiment on RAW-Dual [2] (setting [7]) and 0.5 in the experiment with RAW-Dual [2] (setting [8]).
As to `COc1cc(OCc2cccc(-c3ccccc3)c2C)cc(OC)c1CN1CCCCC1C(=O)O` (configuration not stated) (library stock concentration (final ~1000-fold dilution): 10 mM), the “NF-kB SEAP reporter activity” value in the experiment on RAW-Dual [3] (agonist: LPS (TLR4) 0.1 ug/mL) worked out at 1.21; in the experiment with RAW-Dual [3] (setting [6]) it was 0.794; in the experiment on RAW-Dual [3] (setting [7]), 1.03; in the experiment on RAW-Dual [3] (setting [8]), 1.17.
Regarding `COc1cc(OCc2cccc(-c3ccccc3)c2C)cc(OC)c1CN1CCCCC1C(=O)O` (configuration not stated), the “NF-kB SEAP reporter activity” value in the experiment with RAW-Dual [1] (library stock concentration (final ~1000-fold dilution): 10 mM, cytotoxicity flag (confluency mask): cytotoxic (confluency <70% of control), agonist: Imiquimod (TLR7) […]) came to 1.22; with RAW-Dual [1] (library stock concentration (final ~1000-fold dilution): 10 mM, cytotoxicity flag (confluency mask): cytotoxic (confluency <70% of control), agonist: MPLA (TLR4) […]), 1.03.
Consider `Cc1nccn1CC1CCc2c(c3ccccc3n2C)C1=O.Cl` (configuration not stated) (library stock concentration (final ~1000-fold dilution): 10 mM), for which the “NF-kB SEAP reporter activity” value in the experiment on RAW-Dual [2] (agonist: LPS (TLR4) 0.1 ug/mL) came out at 0.91; in the experiment on RAW-Dual [2] (setting [6]) it was 0.853; in the experiment on RAW-Dual [2] (setting [7]), 0.901; in the experiment on RAW-Dual [2] (setting [8]) it was 1.11.
As for `Cc1nccn1CC1CCc2c(c3ccccc3n2C)C1=O.Cl` (configuration not stated), the “NF-kB SEAP reporter activity” value with RAW-Dual [1] (setting [4]) was 0.917; in the experiment on RAW-Dual [1] (setting [5]) it was 0.785.
As for `C#Cc1cccc(Nc2ncnc3cc(OC)c(OCCCCCCC(=O)NO)cc23)c1` (library stock concentration (final ~1000-fold dilution): 10 mM), the “NF-kB SEAP reporter activity” value in the experiment on RAW-Dual [3] (agonist: LPS (TLR4) 0.1 ug/mL) came to 7.09; in the experiment with RAW-Dual [3] (setting [6]), 1.67; in the experiment on RAW-Dual [3] (setting [7]), 0.682; in the experiment with RAW-Dual [3] (setting [8]), 1.41.
With `COc1cc2ncnc(Nc3ccc(O)cc3)c2cc1OC` (library stock concentration (final ~1000-fold dilution): 10 mM), the “NF-kB SEAP reporter activity” value in the experiment with RAW-Dual [2] (agonist: LPS (TLR4) 0.1 ug/mL) worked out at 0.948; in the experiment with RAW-Dual [2] (setting [6]), 0.826; with RAW-Dual [2] (setting [7]), 0.971; with RAW-Dual [2] (setting [8]), 0.867.
For `COc1cc2ncnc(Nc3cc(Br)c(O)c(Br)c3)c2cc1OC` (library stock concentration (final ~1000-fold dilution): 10 mM), the “NF-kB SEAP reporter activity” value with RAW-Dual [2] (agonist: LPS (TLR4) 0.1 ug/mL) amounted to 2.14; in the experiment with RAW-Dual [2] (setting [6]) it was 0.951; in the experiment on RAW-Dual [2] (setting [7]), 0.984; with RAW-Dual [2] (setting [8]) it was 0.757.
